Bioassay records deposited in PubChem BioAssay by National Center for Advancing Translational Sciences (NCATS).
A selection: hits, their analogues and other compounds. The true share with any hit is near 19%.
TDP1 cell noCPT – qHTS for Inhibitors of human tyrosyl-DNA phosphodiesterase 1 (TDP1): qHTS in cells in absence of CPT. DT40 Tdp1-/- hTDP1 cells, no CPT, ATP luminescence, 48 h. Potency, µM (top dose mostly 46.2 µM), for inactives: at the highest dose activity change, negative = growth inhibition, usual class: inhibitors. 420,000 compounds, 15% hits. AID 686978, 2013; note: potency is the fitted concentration of half-maximal effect; nearly all actives have a fitted effect of over 55% in size
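Compound effects on proliferation are scored in DT40 Tdp1-/-;hTDP1 cells in the absence of CPT. ATP levels (CellTiter-Glo luminescence) are recorded after a ≥48 hr, 37 °C incubation.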
IL-1B inflam inh – inflammasome signaling inhibition, IL-1 beta readout; THP-1 LPS/ATP IL-1B secretion, AlphaLISA, 16 h; hits give low values; activity change, % at 57.5 µM; 360,000 compounds, 4.7% hits; in the data active = activity change below about -50%; inconclusive = mostly about -30% to -49%
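THP-1 cells pretreated 1 hr with compounds (up to 57.5 uM final), then stimulated with LPS (250 ng/mL final) plus ATP (1.25 mM final); secreted IL-1B measured by AlphaLISA after 16 hr, decreased signal indicating inhibition.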
TDP1 cell CPT – DT40-hTDP1 cell growth loss with CPT. chicken DT40 Tdp1-/-;hTDP1 cells + 20 nM CPT, ATP luminescence, 48 h. Potency, µM (series often up to 46.2 µM), without a hit: at the highest dose activity change, negative = growth inhibition, hits mostly inhibitors. 420,000 compounds, 12% hits. AID 686979; note: potency is the fitted concentration of half-maximal effect; nearly all actives have a fitted effect of over 55% in size
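Cell growth measured by CellTiter-Glo luminescence after a minimum 48 h, 37 C compound exposure with 20 nM CPT in Tdp1-knockout DT40 cells stably expressing hTDP1, seeded 400/well; qHTS titration format.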
HT1080NT lethal – kills 2HG-producing HT-1080-NT fibrosarcoma cells; Potency, µM (highest dose often 46.1 µM), without a hit: at the highest dose activity, negative = less viability, usual class: cytotoxic; 360,000 compounds, 1.6% hits; HT-1080-NT fibrosarcoma viability, CellTiter-Glo ATP luminescence, 48 h;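 note: NT is the 2HG producing partner of a matched IDH1 knockdown line; potency is the fitted concentration of half-maximal effect; 0% = DMSO-treated cells and -100% = media-only wells without cells; nearly all actives have a fitted effect of over 55% in size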
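HT-1080-NT; 750 cells/well; 5% FBS RPMI; 48 h compound, 37 degrees C; CellTiter-Glo luminescence; curve fitting and curve-class assignment.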
HT1080 IDH1KD tx – HT-1080 IDH1 knockdown cell toxicity (counter line). 360,000 compounds, 2% hits. HT-1080 IDH1 knockdown viability, ATP luminescence, 48 h. Potency, µM (doses to about 46.1 µM), without a hit: top-dose activity, negative = toxicity, usual class: cytotoxic;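 note: potency is the fitted concentration of half-maximal effect; 0% = DMSO wells and -100% = cell-free medium wells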
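In this qHTS, HT-1080 cells depleted of IDH1 are exposed for 48 h at 37 °C to compound titrations. Toxicity is scored from CellTiter-Glo luminescence, with DMSO as full viability and medium alone as none.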
The depositor's hits bear a star; ! = repeats disagree; [ ] = another dose, or the depositor's remark. Unless noted, calls come from the whole dose curve; as a rule, active = well fitted curve in the direction sought with a large enough effect; inconclusive = small, poorly fitted or top-dose-only effect, or another doubt; inactive = no such curve, though single readings can be large; an effect the other way counts as inactive or inconclusive. Unless noted, % is set by controls: 0 for no effect and ±100 for the full control effect.

What do the screens show for `CC(=Nc1ccc(C)cc1C)c1sc2ccccc2c1O`?
TDP1 cell noCPT: 18.4µM*; IL-1B inflam inh: -8.3; TDP1 cell CPT: inconclusive; HT1080NT lethal: 0.1%; HT1080 IDH1KD tx: -9.3%

How did CCOc1ccc(/C=C2\SC(=S)N(CC(=O)N(CCO)C(C)(C)C)C2=O)cc1 do in these assays?
TDP1 cell noCPT: inconclusive; IL-1B inflam inh: -123.3*; TDP1 cell CPT: inconclusive; HT1080NT lethal: inconclusive; HT1080 IDH1KD tx: -27.9%

How did COCCn1c(SCc2ccc(C(=O)OC)o2)nnc1-c1c[nH]c2ccccc12 do in these assays?
TDP1 cell noCPT: inconclusive; IL-1B inflam inh: -16.6; TDP1 cell CPT: -20.2%; HT1080NT lethal: 26.8%; HT1080 IDH1KD tx: 4.6%

How did CC1=C(C(=O)OC2CCCC2)C(c2coc3ccc(C)cc3c2=O)C2=C(CCCC2=O)N1 (stereo not drawn) do in these assays?
TDP1 cell noCPT: 20.6µM*; IL-1B inflam inh: -15.9; TDP1 cell CPT: inconclusive; HT1080NT lethal: -13.8%; HT1080 IDH1KD tx: -17.9%

Results for COCCCNC(=S)N1CCN(S(=O)(=O)c2ccc(OC)cc2)CC1 ?
TDP1 cell noCPT: inconclusive; IL-1B inflam inh: -15.7; TDP1 cell CPT: -29.9%; HT1080NT lethal: -1.3%; HT1080 IDH1KD tx: 0.0%

Results for CC(=NNc1ccc2ccccc2n1)c1ccccc1O ?
TDP1 cell noCPT: inconclusive; IL-1B inflam inh: -58.7*; TDP1 cell CPT: inconclusive; HT1080NT lethal: 2.8%; HT1080 IDH1KD tx: -0.2%

What do the screens show for `Nc1ncnc2c1ncn2[C@@H]1O[C@H](CNCc2ccccc2)[C@@H](O)[C@H]1O`?
TDP1 cell noCPT: -19.9%; IL-1B inflam inh: 6.3; TDP1 cell CPT: -27.4%; HT1080NT lethal: 8.1%; HT1080 IDH1KD tx: 5.1%

What do the screens show for `Cc1cccc(NC(=O)COc2ccccc2C(=O)NC(C)c2ccccc2)c1` (stereo not drawn)?
TDP1 cell noCPT: 29.1µM*; IL-1B inflam inh: 13.6; TDP1 cell CPT: inconclusive; HT1080NT lethal: -7.5%; HT1080 IDH1KD tx: -14.9%

What do the screens show for `O=C(Cn1[nH]c(=O)c2ccccc2c1=O)NNC(=O)c1ccccc1`?
TDP1 cell noCPT: -9.9%; IL-1B inflam inh: 21.4; TDP1 cell CPT: -26.7%; HT1080NT lethal: -1.5%; HT1080 IDH1KD tx: 8.2%

Results for COC(=O)c1ccccc1NC(=O)Nc1ccc(C(=O)N2CCCC2)cc1 ?
TDP1 cell noCPT: -19.3%; IL-1B inflam inh: 11.8; TDP1 cell CPT: -3.4%; HT1080NT lethal: 2.3%; HT1080 IDH1KD tx: 4.4%

How did O=C(Cc1cccs1)NCCc1csc(-c2ccccc2)n1 do in these assays?
TDP1 cell noCPT: inconclusive; IL-1B inflam inh: 9.6; TDP1 cell CPT: -4.9%; HT1080NT lethal: 1.9%; HT1080 IDH1KD tx: 1.0%

What do the screens show for `CCOCCCn1c(SCC(=O)Nc2ccccc2OC)nc2c(oc3ccccc32)c1=O`?
TDP1 cell noCPT: 25.9µM*; TDP1 cell CPT: inconclusive

Results for CS(=O)(=O)N(CC(=O)N1CCN(Cc2ccccc2)CC1)c1ccccc1Br ?
TDP1 cell noCPT: inconclusive; IL-1B inflam inh: -12.2; TDP1 cell CPT: inconclusive; HT1080NT lethal: -7.7%; HT1080 IDH1KD tx: -4.0%

Results for COc1cc(/C=C(\C#N)c2ccccn2)ccc1OCc1ccc(Cl)cc1 ?
TDP1 cell noCPT: 23.1µM*; IL-1B inflam inh: -11.5; TDP1 cell CPT: inconclusive; HT1080NT lethal: 8.6%; HT1080 IDH1KD tx: 1.9%

How did CC(C)CN1C(=O)c2ccc(NC(=O)c3cccs3)cc2C1=O do in these assays?
TDP1 cell noCPT: 18.4µM*; IL-1B inflam inh: -52.3*; TDP1 cell CPT: inconclusive; HT1080NT lethal: 2.8%; HT1080 IDH1KD tx: inconclusive

How did CCN(CC)S(=O)(=O)c1ccc(N2CCOCC2)c(NC(=O)Cc2ccc(Cl)cc2)c1 do in these assays?
TDP1 cell noCPT: inconclusive; IL-1B inflam inh: 20.0; TDP1 cell CPT: inconclusive; HT1080NT lethal: -11.1%; HT1080 IDH1KD tx: -16.6%

Results for CC(CCc1ccccc1)NC(=O)CSc1ccccc1 (stereo not drawn) ?
TDP1 cell noCPT: -7.9%; IL-1B inflam inh: 7.1; TDP1 cell CPT: -12.2%; HT1080NT lethal: 8.9%; HT1080 IDH1KD tx: 17.2%
